# System: tubulin (bovine brain)
# Experiment: tubulin polymerization end-point dOD, fold change relative to DMSO vehicle; higher = more polymerization (stabilization)
# Conditions: 50 µM; 60 min; 37 °C
# Method in brief: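 Cytoskeleton HTS-Tubulin polymerization kit: bovine brain tubulin (4 mg/ml in G-PEM buffer with PIPES pH 6.9, MgCl2, EGTA and GTP) was assembled on ice with compound at a final 50 μM in 0.5% DMSO in 384-well plates. Plates were warmed to 37°C in a Tecan reader and read at 340 nm every minute for 1 hour. The value is end-point change in optical density as percent fold change versus DMSO vehicle, with runs scaled by means and standard deviations of DMSO and reference-control wells.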
row,SMILES,tubulin polymerization end-point dOD [%]
1,O=C(Nc1nc2ccccc2[nH]1)c1cccc2ccccc12,-76.4
2,C=CCc1ccccc1OCC(=O)N/N=C\c1ccc(Cl)cc1,-25.9
3,COc1ccc(Br)cc1-c1nc(CN2C(=O)NC(C)(c3ccccc3)C2=O)cs1 (centres undefined),88.8
4,O=C(Nc1ccc2c(c1)OCCO2)C(=O)Nc1ccccc1Cl,13.5
5,Nc1c(C(=O)c2ccccc2)sc2nc3c(cc12)CCCC3,59.7
6,CCOc1ccc2nc(SCC(=O)Nc3ccc(OC)cc3OC)c(C)cc2c1,14.5
7,Cc1cc2cc3c(cc2nc1SCC(=O)NC1CCCC1)OCCO3,10.3
8,COc1ccc2cc(CN(Cc3ccco3)C(=O)c3cccs3)c(=O)[nH]c2c1,91.2
9,O=c1[nH]c(/C=C/c2ccccc2F)nc2ccccc12,21.3
10,COc1ccc(C)cc1NC(=O)CSc1nc2ccc(C(C)C)cc2cc1C#N,-41.3
11,Nc1cccc2c1C(=O)c1cccc(NC(=O)c3ccccc3)c1C2=O,24.7
12,O=C1CCCN1Cc1ccc(-c2ccccc2CNc2ncccn2)cc1,-32.9
13,c1ccc(CCc2nc3c4ccccc4ncn3n2)cc1,-31.9
14,Cc1ccc2cc(C#N)c(SCC(=O)c3ccccc3)nc2c1,-46.9
15,CCc1noc(CSc2ncnc3scc(-c4ccc(C)cc4)c23)n1,30.2
16,COc1ccccc1Nc1nc(-c2ccc(S(C)(=O)=O)cc2)cs1,104
17,COc1ccc(CCNC(=O)CSc2nc3cc4c(cc3cc2C)OCO4)cc1OC,-49.9
18,COc1cccc(/C=N/NC(=O)c2ccc(N3CCCC3=O)cc2)c1,11.9
19,COc1ccc2cc(CN(Cc3ccccc3Cl)C(=O)Nc3ccccc3OC)c(=O)[nH]c2c1,-4.53
20,CCC(C)Cc1c(C)sc2nc(SCc3nnc(C)o3)[nH]c(=O)c12 (centres undefined),-13.9
21,Cc1ccc(/C=N/NC(=O)c2ccc3c(c2)OCO3)cc1,-38.5
22,CCc1cc2cc(OC)ccc2nc1SCC(=O)Nc1cc(C)ccc1OC,-2.45
23,CC(C)n1ncc2cc(C(=O)Nc3cccc4c3CCCC4)cnc21,-23.5
24,CC(=O)Nc1ccc(Nc2nc(-c3c(C)nc4ccccn34)cs2)cc1,30.8
25,Cc1ccc(C)c(NC(=O)CSc2nc3cc4c(cc3cc2C#N)OCO4)c1,52.6
26,Cc1cc(NC(=O)CSc2nnc3c(C)cc4c(C)ccc(C)c4n23)no1,-40.7
27,COc1cc(C(=O)Nc2ccc3c(c2)Nc2ccccc2CC3)cc(OC)c1OC,-20.1
28,Cc1cccc2cc3c(N)c(C(=O)Nc4ccccc4N4CCOCC4)sc3nc12,411
29,O=C1NC(c2c(-c3ccccc3)[nH]c3ccccc23)Nc2ccccc21 (centres undefined),-92.1

# From the supplement of paper PMC4380459
